Most compounds without a hit are left out; they make up all but 28% or so of the library.
CYP2C9 activ = activators of human CYP2C9. recombinant CYP2C9, luciferin-H conversion, luminescence; active compounds read high; factor 1 = untreated enzyme, 0 = blocked. activation factor at 5 µM. 1.4% of 96,000 active. AID 1024;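 active means activation factor of 2 or more for CYP2C9 at a 5 µM dose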
Target sequence (P11712 whole entry, looked up): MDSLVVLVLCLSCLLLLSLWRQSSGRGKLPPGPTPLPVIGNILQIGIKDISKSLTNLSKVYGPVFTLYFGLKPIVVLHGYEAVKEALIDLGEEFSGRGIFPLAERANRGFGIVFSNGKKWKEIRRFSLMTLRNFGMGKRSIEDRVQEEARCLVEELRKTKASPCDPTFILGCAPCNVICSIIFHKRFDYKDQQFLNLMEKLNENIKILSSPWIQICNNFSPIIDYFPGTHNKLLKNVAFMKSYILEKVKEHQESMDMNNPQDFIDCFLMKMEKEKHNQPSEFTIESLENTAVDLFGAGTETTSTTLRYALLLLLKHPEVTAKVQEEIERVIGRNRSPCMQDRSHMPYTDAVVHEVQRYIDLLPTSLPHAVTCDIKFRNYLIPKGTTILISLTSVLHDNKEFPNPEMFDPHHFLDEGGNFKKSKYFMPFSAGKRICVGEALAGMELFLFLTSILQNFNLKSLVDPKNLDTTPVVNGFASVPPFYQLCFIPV
Mac1 fbg inh = CD11b/CD18-fibrinogen binding inhibition; 0.54% of 93,000 active; P05107+P11215; inhibition, % at 10 µM; AID 1497; K562 CD11b/CD18 adhesion to fibrinogen, ATPlite luminescence; Mn2+ added to activate the integrin;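 active means primary inhibition of 50% or more at 10 µM, then 40% or more on retest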
CYP2C9 inhib = blocks human cytochrome P450 2C9. P11712. CYP2C9 Supersomes, luciferin-H conversion, luminescence. inhibition, % at 5 µM. 20% of 96,000 active. AID 777;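 active means blocking of liver enzyme CYP2C9 beyond about 50% at 5 µM, limit read from the data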
CD11b adhes enh = increases human CD11b/CD18 adhesion to fibrinogen. K562 CD11b/CD18 adhesion to fibrinogen, ATPlite luminescence. activation, % at 10 µM. 0.07% of 93,000 active;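 active means 10 µM primary screen giving 50% or more activity, confirmed by 40% or more on retest at that dose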
CYP2C19 inhib = blocks human cytochrome P450 2C19; P33261; 21% of 96,000 active; AID 778; CYP2C19 Supersomes, luciferin-H EGE luminescence, 30 min; inhibition, % at 5 µM;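 active means CYP2C19 inhibition above a set limit at 5 µM in the primary screen, cut at about 50% in these data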
CYP2C19 activ = cytochrome P450 2C19 (human) activation; recombinant CYP2C19, luciferin-H EGE luminescence; active compounds read high; 0 = fully inhibited enzyme, 1 = untreated enzyme; activation factor at 5 µM; 96,000 tested, under 10 active; AID 1025;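 active means activation factor of at least 2 at 5 µM in the primary screen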
Hits are given with their value; 0 = inactive; - = no result given.

SMILES	CYP2C9 activ	Mac1 fbg inh	CYP2C9 inhib	CD11b adhes enh	CYP2C19 inhib	CYP2C19 activ
O=C1NC(c2cn(-c3ccccc3)nc2-c2cccs2)C(C(=O)c2cccnc2)C(O)(C(F)(F)F)N1 (stereo unspecified)	0	0	0	0	0	0
Cc1ccc(-c2nn3c(C)nnc3s2)cc1NC(=O)c1ccc(-c2cccc(Cl)c2)o1	0	0	0	88	0	0
N#Cc1c(-c2ccccc2)c(-c2ccccc2)n(Cc2ccco2)c1NC(=O)c1cccs1	0	0	64.3	0	0	0
CCC1CCC2(CC1)NNC(=S)NN2	0	0	0	0	0	0
CCOC(=O)C1CCCN(C(=O)c2cc(-c3ccccc3)on2)C1 (stereo unspecified)	2.5	0	0	0	0	0
Cc1cc(Cl)ccc1OCCCC(N)=O	0	0	0	0	0	0
O=C(c1ccco1)N1CCN(C(c2ccccc2F)c2nnnn2CC2CCCO2)CC1 (stereo unspecified)	0	0	71	0	0	0
COc1ccccc1C(c1nnnn1C(C)(C)C)N1CCCc2ccccc21 (stereo unspecified)	0	-	0	-	0	0
O=C(CCC1COc2ccccc2O1)Nc1ccc(Cl)cn1 (stereo unspecified)	0	0	0	0	75.0	0
CCCOc1ccc(/C=N/NC(=O)c2ccc(Cn3cc([N+](=O)[O-])cn3)o2)cc1	0	0	0	0	0	0
COc1ccc(NC(=O)N2CCc3ccccc32)cc1	0	0	0	0	58.1	0
COc1ccc(N2CCN(C(=O)C3CCC(Cn4c(=S)[nH]c5ccccc5c4=O)CC3)CC2)cc1 (stereo unspecified)	0	0	81.2	0	83.3	0
COC(=O)c1ccc(NC(=O)C2CC(=O)N(c3cc(C)ccc3C)C2)cc1 (stereo unspecified)	0	0	0	0	0	0
Nc1cc(N)nc(SCC(=O)c2ccccc2)n1	0	-	0	-	0	0
CCOC(=O)c1sc2ncn(C(C)C(=O)OC)c(=O)c2c1C (stereo unspecified)	0	0	53.6	0	57.3	0
CO/N=C/c1ccc(Oc2ccc(C)cc2)nc1	0	-	0	-	0	0
c1ccc(CCNc2nnnn2-c2ccccc2)cc1	0	0	0	0	58.2	0
COc1cccc(NC(=O)CSc2nnc(C)s2)c1	0	0	0	0	0	0
Cc1nn(Cc2ccc(Cl)c(Cl)c2)c(C)c1NC(=O)c1cc(-c2ccc3c(c2)OCO3)on1	0	0	66	0	0	0
COc1cccc(-n2nnnc2SCC(=O)Nc2cccc(C)n2)c1	0	0	0	0	0	0
CCCC(C)C(=O)Nc1nc(C)c(-c2csc(Nc3ccc(Cl)cc3)n2)s1 (stereo unspecified)	0	-	54.7	-	0	0
FC(F)(F)c1cccc(N2CCN(c3nnnn3-c3ccccc3)CC2)c1	0	0	100	0	98	0
CCCCc1nc2sc3c(c2c(=O)[nH]1)CCC3	0	0	0	0	0	0
O=C1OCCC1Sc1ncnc2sccc12 (stereo unspecified)	0	0	0	0	0	0
CC1CC1C(=O)OCC(=O)NCc1ccccc1Cl (stereo unspecified)	0	0	0	0	88	0
SMILES	CYP2C9 activ	Mac1 fbg inh	CYP2C9 inhib	CD11b adhes enh	CYP2C19 inhib	CYP2C19 activ
COc1ccc2c(C)cc(Sc3nnnn3-c3ccccc3)nc2c1	-	0	-	0	-	-
O=P(O)(CCCCP(=O)(O)CCc1ccccc1)CCc1ccccc1	0	0	0	0	0	0
O=C(CSc1nnc(-c2ccc(OC(F)F)cc2)o1)NC(=O)NCc1ccco1	0	0	0	0	0	0
CCN(CC)C(=O)c1oc2ccc(S(=O)(=O)N3CCCCCC3)cc2c1C	0	0	0	0	51	0
CCOC(=O)c1cccc(NC(=O)CSc2nc(N)cc(N)n2)c1	0	0	78	0	64	0
CC(=O)NC1(C(F)(F)F)C(=O)NC(C)=C1C#N (stereo unspecified)	0	0	0	0	0	0
O=C(c1ccco1)c1cn(CC(=O)N2CCCCC2)c2ccccc12	0	0	0	0	0	0
CN1CCCCc2c1[nH]c1ccccc1c2=O	0	0	0	0	0	0
COC(=O)c1ccc(NC(=O)CN(c2ccc(OC)cc2)S(C)(=O)=O)cc1	0	0	67	0	0	0
COC(=O)c1ccccc1NC(=O)C1CCCN(S(=O)(=O)c2ccc(F)cc2)C1 (stereo unspecified)	0	0	80	0	90	0
Cc1ccc(OCC(=O)Nc2ccc(N3CCOCC3)cc2)cc1	0	0	0	0	0	0
S=C(Nc1cccc2ccccc12)N1CCN(c2ncccn2)CC1	0	0	0	0	58	0
Cc1noc(C)c1S(=O)(=O)N1CCC(Cc2ccccc2)CC1	0	0	59	0	0	0
CON(C)c1nc(OCC#N)nc(N(C)C)n1	-	0	-	0	-	-
COc1ccccc1-n1c(SCC(=O)NC(C)(C)C)nc(O)c(Cc2ccccc2)c1=O	0	-	0	-	0	0
CCCCN=Cc1sc2ccc(OCC)cc2c1O	0	0	0	0	94.1	0
Cc1nc(CCN2C(=O)c3ccccc3C2=O)n[nH]1	0	0	0	0	0	0
COc1cccc(NCc2cc(=O)oc3cc(-c4ccccc4)c(O)cc23)c1	-	0	-	0	-	-
COc1ccc(C(=O)n2nc(C)cc2C)cc1Br	0	0	0	0	70.3	0
CCOc1ccc(NC(=O)C(C)Oc2ccccc2C(=O)Nc2ccc(C)c(Cl)c2)cc1 (stereo unspecified)	-	0	-	0	-	-
Cc1ccc(N2CCN(S(=O)(=O)N(C)C)CC2)c(C)c1	0	0	64	0	86	0
O=S1(=O)C=CC(N2CCOCC2)C1 (stereo unspecified)	0	0	0	0	0	0
C(=N\n1cnnc1)/c1ccc(OCc2ccccc2)cc1	0	0	81	0	70	0
CN(CC(=O)Nc1ccc(C#N)cc1)Cc1ccc(Cl)cc1	0	0	75	0	89	0
CCc1ccccc1NC(=O)c1cc(-c2cccc(O)c2)on1	4.8	0	0	0	0	0
O=C(c1ccccc1-c1nc(-c2ccc(Cl)cc2)no1)N1CCCC1	0	0	78	0	0	0
CCOC(=O)c1sc2nc(CC(=O)OC)nc(NCc3ccco3)c2c1C	0	-	84	-	61	0
O=C1C(c2ccncc2)=C(O)c2ccccc21	0	0	92.4	0	0	0
COc1ccc(Cn2c(SCC(=O)NCc3ccco3)nc3ccsc3c2=O)cc1	0	0	0	0	0	0
